According to PubChem BioAssay (Tox21):
Results filed as inconclusive are left out. Active and inactive are the calls of the source. Unless noted, the call rests on the fitted dose curve.

Assays:
[1] = Nuclear factor erythroid 2-related factor 2/antioxidant responsive element (Nrf2/ARE) small molecule agonists: qHTS cell viability counter screen in human keratinocytes (AID 1919968; active means well fitted curve in the direction sought with a large enough effect in the repeat runs; an effect the other way counts as inactive or inconclusive; further: nearly all actives have a fitted effect of over 55% in size; further: potency means the concentration at half of the fitted maximal effect)
How it was run: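 Cytotoxicity was multiplexed with the Nrf2/ARE luciferase assay in the same wells. Stably transfected HaCaT keratinocytes were treated with test compounds for 23 h at 37 C. Cell viability was then measured by CellTiter-Fluor fluorescence.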

[2] = target: Gonadotropin-releasing hormone receptor (Homo sapiens) (UniProt P30968); experiment: Human gonadotropin-releasing hormone receptor (GnRHR) small molecule agonists, calcium flux assay in GnRHR-HEK293 cells (AID 1920063); further: nearly all actives have a fitted effect of over 35% in size
Sequence of Gonadotropin-releasing hormone receptor (Homo sapiens) (P30968 whole entry, looked up): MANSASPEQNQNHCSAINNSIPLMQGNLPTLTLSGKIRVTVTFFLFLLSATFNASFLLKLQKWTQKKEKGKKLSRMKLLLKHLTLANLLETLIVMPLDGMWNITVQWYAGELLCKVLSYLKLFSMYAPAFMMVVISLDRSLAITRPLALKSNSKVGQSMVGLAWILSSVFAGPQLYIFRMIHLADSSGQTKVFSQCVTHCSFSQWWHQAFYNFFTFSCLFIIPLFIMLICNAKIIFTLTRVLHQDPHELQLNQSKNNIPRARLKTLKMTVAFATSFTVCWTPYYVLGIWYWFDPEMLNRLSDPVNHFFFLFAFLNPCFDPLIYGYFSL
How it was run: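 Agonist activity was measured as intracellular calcium flux in HEK293 cells engineered to stably express human GnRHR. After dye loading for 1 hour at 37 C, compounds in DMSO were added and fluorescence was followed for 3 minutes.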

[3] = target: KiSS-1 receptor (Homo sapiens) (UniProt Q969F8); experiment: Human kisspeptin (KISS1R) small molecule agonists, calcium flux assay in KISS1R-HEK293 cells (AID 1920064; active means well fitted curve in the direction sought with a large enough effect in the repeat runs; an effect the other way counts as inactive or inconclusive)
Sequence of KiSS-1 receptor (Homo sapiens) (Q969F8 whole entry, looked up): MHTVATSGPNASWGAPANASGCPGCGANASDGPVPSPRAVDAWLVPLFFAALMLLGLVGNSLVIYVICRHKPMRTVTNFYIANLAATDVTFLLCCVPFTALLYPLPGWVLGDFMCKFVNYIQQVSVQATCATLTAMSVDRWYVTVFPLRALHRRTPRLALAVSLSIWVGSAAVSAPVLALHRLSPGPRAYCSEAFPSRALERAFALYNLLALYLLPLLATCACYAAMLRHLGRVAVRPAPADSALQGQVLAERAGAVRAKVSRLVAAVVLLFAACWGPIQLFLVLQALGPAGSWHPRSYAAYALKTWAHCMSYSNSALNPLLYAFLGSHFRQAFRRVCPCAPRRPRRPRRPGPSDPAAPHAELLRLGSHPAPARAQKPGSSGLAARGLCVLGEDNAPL
How it was run: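 Agonist activity is monitored as intracellular calcium rise in engineered HEK293 cells carrying human KISS1R. Cells are dye-loaded for 1 h at 37 C before compound addition, and fluorescence is recorded for 3 min.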

[4] = G protein-coupled receptor (GPCR) small molecule agonists, calcium flux assay: HEK293 wild type cell line counter screen (AID 1920065)
How it was run: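 Seed cells, incubate 18 h (37 C, 5% CO2); add calcium dye, 1 h at 37 C; pin-transfer compounds, ATP control or DMSO; read fluorescence 480/540 nm each second for 3 min.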

[5] = p53 small molecule agonists, cell-based qHTS assay with rat liver microsomes (AID 1963578)
How it was run: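 p53RE-bla cells were exposed to compounds together with rat liver microsomes (0.5 mg/mL final) and NADPH (0.5 mg/mL final) for 16 h at 37 C, then read by LiveBLAzer beta-lactamase fluorescence after 2 h at room temperature.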

[6] = p53 small molecule agonists, cell-based qHTS assay with human liver microsomes: qHTS cell viability counter screen (AID 1963579); further: nearly all actives have a fitted effect of over 45% in size
How it was run: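 p53RE-bla cells (4,000/well) were pre-incubated 5 h at 37 C, then given compounds in DMSO plus human liver microsomes (0.5 mg/mL final) and NADPH (0.5 mg/mL final) for 16 h at 37 C. Viability was read by CellTiter-Glo luminescence.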

[7] = p53 small molecule agonists, cell-based qHTS assay with rat liver microsomes: qHTS cell viability counter screen (AID 1963580); further: nearly all actives have a fitted effect of over 45% in size
How it was run: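 Luminescent ATP readout (CellTiter-Glo, 30 min at room temperature) reports viability of p53RE-bla HCT-116 cells after 16 h at 37 C with test compounds under metabolic activation by rat liver microsomes and NADPH at 0.5 mg/mL final each.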

[8] = p53 small molecule agonists, cell-based qHTS assay: qHTS cell viability counter screen (AID 1963581); further: nearly all actives have a fitted effect of over 45% in size
How it was run: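 Viability was counter-screened in parallel with the p53 agonist reporter by measuring intracellular ATP luminescence in the same HCT-116 p53RE-bla wells after 16 h compound treatment at 37 C.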

[9] = p53 small molecule agonists, cell-based qHTS assay (AID 1963582; active means well fitted activation curve with a large enough effect in the signal ratio in the repeat runs, not every such curve was filed as active; the % refers to the signal ratio)
How it was run: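 Cells carrying a p53-responsive bla reporter are treated with test compounds for 16 h at 37 C; beta-lactamase activity is then detected with LiveBLAzer B/G FRET substrate after 2 h at room temperature.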

[10] = target: 5-hydroxytryptamine receptor 2A (Homo sapiens) (UniProt P28223); experiment: 5-hydroxytryptamine receptor 2A (HTR2A) small molecule antagonists, cell-based qHTS assay (AID 1963586); further: nearly all actives have a fitted effect of over 45% in size
Sequence of 5-hydroxytryptamine receptor 2A (Homo sapiens) (P28223 whole entry, looked up): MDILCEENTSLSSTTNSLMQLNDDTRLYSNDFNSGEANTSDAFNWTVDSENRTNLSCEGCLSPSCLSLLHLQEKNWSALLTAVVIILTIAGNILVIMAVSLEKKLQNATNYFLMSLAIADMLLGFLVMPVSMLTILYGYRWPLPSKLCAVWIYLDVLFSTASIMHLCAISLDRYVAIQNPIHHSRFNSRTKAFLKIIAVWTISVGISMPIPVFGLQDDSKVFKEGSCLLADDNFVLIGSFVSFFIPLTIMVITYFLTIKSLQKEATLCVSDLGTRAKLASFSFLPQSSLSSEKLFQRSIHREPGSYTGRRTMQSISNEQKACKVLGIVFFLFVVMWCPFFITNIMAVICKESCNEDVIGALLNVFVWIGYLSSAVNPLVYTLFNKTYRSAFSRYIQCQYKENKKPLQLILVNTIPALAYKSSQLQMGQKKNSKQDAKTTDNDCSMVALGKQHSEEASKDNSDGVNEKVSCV
How it was run: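 CHO cells stably expressing human HTR2A were plated for 18 h at 37 C, then loaded with calcium dye for 1 h. Compounds were preincubated 5 min at room temperature before DOI (4 nM solution) was added. Kinetic fluorescence was read for 3 min.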

[11] = target: 5-hydroxytryptamine receptor 2A (Homo sapiens) (UniProt P28223); experiment: 5-hydroxytryptamine receptor 2A (HTR2A) small molecule agonists, cell-based qHTS assay (AID 1963587); further: nearly all actives have a fitted effect of over 30% in size
How it was run: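 HTR2A-CHO cells, plated 18 h at 37 C/5% CO2, dye-loaded 1 h at 37 C; compounds in DMSO added by pin tool (agonist mode). Intracellular calcium flux read as kinetic fluorescence on FDSS over 2 min at 1 s intervals.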

[12] = target: Muscarinic acetylcholine receptor M1 (Homo sapiens) (UniProt P11229); experiment: Cholinergic receptor muscarinic 1 (CHRM1) small molecule antagonists, cell-based qHTS assay (AID 1963588); further: nearly all actives have a fitted effect of over 40% in size
Sequence of Muscarinic acetylcholine receptor M1 (Homo sapiens) (P11229 whole entry, looked up): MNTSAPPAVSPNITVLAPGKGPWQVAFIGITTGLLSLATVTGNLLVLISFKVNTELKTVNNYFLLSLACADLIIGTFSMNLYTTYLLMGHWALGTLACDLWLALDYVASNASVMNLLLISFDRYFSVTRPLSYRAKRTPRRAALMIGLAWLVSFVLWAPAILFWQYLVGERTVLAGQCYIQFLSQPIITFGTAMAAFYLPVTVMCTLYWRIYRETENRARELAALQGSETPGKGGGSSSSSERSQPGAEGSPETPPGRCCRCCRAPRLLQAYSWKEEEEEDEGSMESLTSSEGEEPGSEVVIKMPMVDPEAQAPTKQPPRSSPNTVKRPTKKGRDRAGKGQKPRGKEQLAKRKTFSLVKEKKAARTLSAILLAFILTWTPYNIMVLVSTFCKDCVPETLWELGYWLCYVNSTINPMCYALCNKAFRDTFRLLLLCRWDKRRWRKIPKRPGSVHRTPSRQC
How it was run: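 Compounds were tested at 15 concentrations in three independent runs. Dye-loaded CHRM1-CHO cells were exposed 5 min at room temperature before stimulation by acetylcholine added at 50nM. Intracellular calcium was read kinetically on FDSS for 3 min.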

[13] = target: Muscarinic acetylcholine receptor M1 (Homo sapiens) (UniProt P11229); experiment: Cholinergic receptor muscarinic 1 (CHRM1) small molecule agonists, cell-based qHTS assay (AID 1963589); further: nearly all actives have a fitted effect of over 35% in size
How it was run: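 Cells were plated and incubated 18 h at 37 C/5% CO2, loaded with calcium dye for 1 h at 37 C, then treated with compounds in DMSO. Fluorescence was recorded kinetically at 1 sec intervals.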

[14] = cAMP Responsive Elements (CRE) small molecule agonists, cell-based qHTS assay (AID 1963590)
How it was run: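 Cells carrying a CRE-driven beta-lactamase reporter (HEK 293T) are seeded, incubated overnight (18 h), and treated with test compounds for 3 h at 37 C; reporter activity is then detected with a FRET substrate after 2 h at room temperature.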

[15] = cAMP Responsive Elements (CRE) small molecule antagonists, cell-based qHTS assay (AID 1963591; active means well fitted inhibition curve with a large enough effect in the signal ratio in the repeat runs, not every such curve was filed as active; the % refers to the signal ratio)
How it was run: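 Cells (CRE-bla HEK 293T, DMEM with 10% dialyzed FBS and 25 mM HEPES) are seeded and incubated 18 h. Compounds are added with NKH477 agonist at 0.25 uM final for 3 h, then FRET substrate for 2 h.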

[16] = target: Beta-2 adrenergic receptor (Homo sapiens) (UniProt P07550); experiment: Adrenergic beta2 receptor (ADRB2) small molecule antagonists, cell-based qHTS assay (AID 1963592); further: series mostly up to about 92 µM; nearly all actives have a fitted effect of over 50% in size
Sequence of Beta-2 adrenergic receptor (Homo sapiens) (P07550 whole entry, looked up): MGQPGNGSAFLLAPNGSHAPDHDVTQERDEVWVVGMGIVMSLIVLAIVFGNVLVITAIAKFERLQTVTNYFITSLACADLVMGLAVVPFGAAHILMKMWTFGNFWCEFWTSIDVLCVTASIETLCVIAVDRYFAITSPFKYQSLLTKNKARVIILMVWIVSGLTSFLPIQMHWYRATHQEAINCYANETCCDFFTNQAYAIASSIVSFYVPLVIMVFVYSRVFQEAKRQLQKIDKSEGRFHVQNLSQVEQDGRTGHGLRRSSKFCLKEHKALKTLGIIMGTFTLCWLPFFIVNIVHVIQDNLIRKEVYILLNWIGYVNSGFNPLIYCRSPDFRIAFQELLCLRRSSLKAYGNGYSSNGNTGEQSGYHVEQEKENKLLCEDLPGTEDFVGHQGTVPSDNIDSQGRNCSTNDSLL
How it was run: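 Assay format: CHO-ADRB2 cells, 18-20hr seeding at 37C/5% CO2, then compound plus 1nM isoproterenol agonist mix for 0.5hr RT. Homogeneous time-resolved fluorescence cAMP detection after 1hr, expressed as 665/615 nm ratio.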

[17] = target: D(2) dopamine receptor (Homo sapiens) (UniProt P14416); experiment: Dopamine D2 receptor (DRD2) small molecule agonists, cell-based qHTS assay (AID 1963594); further: nearly all actives have a fitted effect of over 35% in size
Sequence of D(2) dopamine receptor (Homo sapiens) (P14416 whole entry, looked up): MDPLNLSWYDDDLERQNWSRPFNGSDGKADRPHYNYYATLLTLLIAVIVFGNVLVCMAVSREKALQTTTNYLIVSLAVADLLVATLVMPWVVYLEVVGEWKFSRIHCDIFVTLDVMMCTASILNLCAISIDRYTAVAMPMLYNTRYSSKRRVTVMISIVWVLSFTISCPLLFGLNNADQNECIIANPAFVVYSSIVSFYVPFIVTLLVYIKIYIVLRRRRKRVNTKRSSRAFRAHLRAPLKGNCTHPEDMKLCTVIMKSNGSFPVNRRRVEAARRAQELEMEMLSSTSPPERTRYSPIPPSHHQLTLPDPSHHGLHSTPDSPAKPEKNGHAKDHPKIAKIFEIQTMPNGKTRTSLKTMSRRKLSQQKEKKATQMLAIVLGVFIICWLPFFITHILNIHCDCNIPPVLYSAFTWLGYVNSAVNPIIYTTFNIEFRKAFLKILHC
How it was run: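 HEK293 cells stably expressing DRD2 were cultured 24 h at 37 C, then given Ro20-1724 (0.1 mM final) and compounds for 10 min at room temperature. NKH477 (200nM) was then added for 30 min. cAMP was read by HTRF.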

[18] = target: D(2) dopamine receptor (Homo sapiens) (UniProt P14416); experiment: Dopamine D2 receptor (DRD2) small molecule antagonists, cell-based qHTS assay (AID 1963595; active means well fitted inhibition curve with a large enough effect in the signal ratio in the repeat runs, with a control signal flat; the % refers to the signal ratio)
How it was run: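 HEK293 cells stably expressing DRD2 were preincubated with 0.1 mM Ro20-1724, then with compound for 10 min at room temperature. Cells were stimulated with 200 nM NKH477 plus 12 nM quinpirole for 30 min, and cAMP was read by HTRF.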

[19] = p53 small molecule agonists, cell-based qHTS assay with human liver microsomes (AID 1963577)
How it was run: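 p53RE-bla reporter cells were pre-incubated 5 h at 37 C, then treated with compounds plus human liver microsomes (0.5 mg/mL final) and NADPH (0.5 mg/mL final) for 16 h at 37 C. Beta-lactamase activity was read by LiveBLAzer fluorescence after 2 h at room temperature.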

[20] = target: Beta-2 adrenergic receptor (Homo sapiens) (UniProt P07550); experiment: Adrenergic beta2 receptor (ADRB2) small molecule agonists, cell-based qHTS assay (AID 1963593);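 further: CHO cells stably overexpressing human ADRB2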
How it was run: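 CHO cells stably over-expressing ADRB2 were plated overnight at 37C, then dosed with compounds plus a stimulation mix containing 100uM IBMX and 25uM Ro-20-1724 for 0.5hr at room temperature. cAMP was measured by HTRF competition, 1hr.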

Measured: Potency

O=CN1CCCCC1
not listed: [19] | [20]
inactive: all other assays above

O=c1[nH]sc2cc(Cl)ccc12
active: [1] 18.8 µM
not listed: [5] | [6] | [9] | [14] | [15] | [16] | [18] | [20]
inactive: all other assays above

CCC(=O)O[C@]1(C(=O)COC)[C@@H](C)C[C@H]2[C@@H]3CCC4=CC(=O)C=C[C@]4(C)C3(F)[C@@H](O)C[C@@]21C (some centres not stated)
not listed: [2] | [10] | [14] | [15] | [16] | [17] | [18] | [20]
inactive: all other assays above

COc1ccc(CN(CCN(C)C)c2ncccn2)cc1
not listed: [3] | [6] | [7] | [8] | [10] | [13] | [20]
inactive: all other assays above

Cc1ccc2ccccc2n1
not listed: [4] | [9]
inactive: all other assays above

CNCCc1ccccn1
not listed: [6] | [10] | [11] | [12] | [13] | [19]
inactive: all other assays above

C=CC(=O)OCC(O)COc1ccccc1 (configuration not stated)
active: [1] 61.1 µM
not listed: [9] | [14] | [15] | [19] | [20]
inactive: all other assays above
